# Measured values taken from article PMC5700166.
# Substitutions are numbered along the chain they refer to.
# Key:
# Assay in all cases: protein-binding microarray (PBM); PBM: ~300 nM protein, 6 mM HEPES pH 7.8, 80 mM KCl, 0.5 mM EDTA, 0.5 mM EGTA, 6% glycerol, 35 ng/ul poly-dIdC, 1% milk, 1 h, room temperature; Ap Aiptasia and Nv Nematostella (sea anemones) / Co Capsaspora / Aq Amphimedon (sponge) / Dm Drosophila / Hu human; RHD is the Rel homology domain; high values mean tight binding
# Settings in all cases: dsDNA, one strand shown
# [1] = molecular target: T1, GST-Ap-NF-kB RHD (Exaiptasia pallida (Aiptasia), UniProt A0A913YAJ5 2-422)
# T1 sequence: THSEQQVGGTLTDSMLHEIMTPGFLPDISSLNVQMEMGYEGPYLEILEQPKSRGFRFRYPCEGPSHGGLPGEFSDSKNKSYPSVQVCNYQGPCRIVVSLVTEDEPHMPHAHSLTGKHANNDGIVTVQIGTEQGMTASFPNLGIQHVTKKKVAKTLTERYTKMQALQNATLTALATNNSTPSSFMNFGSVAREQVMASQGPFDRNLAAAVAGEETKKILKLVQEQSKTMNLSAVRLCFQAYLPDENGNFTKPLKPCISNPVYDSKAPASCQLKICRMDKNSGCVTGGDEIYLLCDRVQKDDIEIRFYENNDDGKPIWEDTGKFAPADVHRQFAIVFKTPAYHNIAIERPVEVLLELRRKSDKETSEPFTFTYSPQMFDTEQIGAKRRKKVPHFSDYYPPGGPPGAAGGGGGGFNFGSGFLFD
# [2] = molecular target: T2, GST-Nv-NF-kB (Cys allele) (Nematostella vectensis, UniProt E5G601 2-411)
# T2 sequence: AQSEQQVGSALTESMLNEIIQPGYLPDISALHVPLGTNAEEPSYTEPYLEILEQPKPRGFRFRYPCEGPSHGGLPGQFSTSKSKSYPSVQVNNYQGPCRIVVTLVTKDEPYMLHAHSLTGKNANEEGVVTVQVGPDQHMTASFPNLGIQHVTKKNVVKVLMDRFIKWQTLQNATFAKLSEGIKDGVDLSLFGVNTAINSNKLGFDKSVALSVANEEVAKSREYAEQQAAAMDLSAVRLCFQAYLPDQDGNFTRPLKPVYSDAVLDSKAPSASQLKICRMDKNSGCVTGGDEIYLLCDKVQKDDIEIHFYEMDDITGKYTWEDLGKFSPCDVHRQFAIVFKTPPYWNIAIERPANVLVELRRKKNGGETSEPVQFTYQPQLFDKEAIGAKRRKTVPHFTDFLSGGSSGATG
# [3] = molecular target: T3, GST-Nv-NF-kB (Ser allele) (Nematostella vectensis, UniProt A7UNT2 2-411)
# T3 sequence: T2 sequence with Q21R, C66S, S207N, E215Q, V217A, E225K, A268E, D399E
# [4] = molecular target: T4, GST-Co-NF-kB (Capsaspora owczarzaki, UniProt F1ARL5 200-546)
# T4 sequence: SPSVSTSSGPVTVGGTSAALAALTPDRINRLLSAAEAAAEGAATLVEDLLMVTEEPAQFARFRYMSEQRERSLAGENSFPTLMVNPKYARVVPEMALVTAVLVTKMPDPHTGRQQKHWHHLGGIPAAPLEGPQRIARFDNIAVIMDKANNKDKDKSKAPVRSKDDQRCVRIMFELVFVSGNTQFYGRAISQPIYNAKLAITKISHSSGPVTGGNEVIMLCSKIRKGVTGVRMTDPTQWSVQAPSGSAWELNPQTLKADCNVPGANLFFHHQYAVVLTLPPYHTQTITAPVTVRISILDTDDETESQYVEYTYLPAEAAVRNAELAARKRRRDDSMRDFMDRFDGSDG
# [5] = molecular target: T5, GST-Dm-Relish (Drosophila melanogaster, UniProt Q94527 99-473)
# T5 sequence: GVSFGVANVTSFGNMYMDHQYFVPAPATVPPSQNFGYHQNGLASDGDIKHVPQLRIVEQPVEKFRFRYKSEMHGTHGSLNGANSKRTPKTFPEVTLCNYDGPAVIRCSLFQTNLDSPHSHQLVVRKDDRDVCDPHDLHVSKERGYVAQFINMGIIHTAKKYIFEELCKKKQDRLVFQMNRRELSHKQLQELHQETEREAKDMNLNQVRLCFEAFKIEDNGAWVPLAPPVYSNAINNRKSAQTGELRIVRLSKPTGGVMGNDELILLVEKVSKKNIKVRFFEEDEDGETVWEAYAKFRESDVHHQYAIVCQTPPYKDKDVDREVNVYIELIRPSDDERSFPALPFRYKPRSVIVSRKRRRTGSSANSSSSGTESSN
# [6] = molecular target: T6, GST-Aq-NF-kB (Amphimedon queenslandica, UniProt A9Y5G7 2-389)
# T6 sequence: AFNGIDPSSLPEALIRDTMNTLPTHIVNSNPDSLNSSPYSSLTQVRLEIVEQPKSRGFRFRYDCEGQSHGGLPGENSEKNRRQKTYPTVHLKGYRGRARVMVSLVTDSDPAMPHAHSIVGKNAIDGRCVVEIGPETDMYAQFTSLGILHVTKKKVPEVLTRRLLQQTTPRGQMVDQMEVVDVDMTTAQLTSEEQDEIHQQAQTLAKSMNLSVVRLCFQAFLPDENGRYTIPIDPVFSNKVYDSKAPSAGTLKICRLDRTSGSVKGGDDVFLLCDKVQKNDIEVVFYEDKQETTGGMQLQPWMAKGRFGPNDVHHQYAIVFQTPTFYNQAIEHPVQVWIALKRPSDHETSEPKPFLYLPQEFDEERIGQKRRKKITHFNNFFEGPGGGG
# [7] = molecular target: GST-Hu-p50 (Homo sapiens, UniProt P19838 7-356)
# GST-Hu-p50, sequence (P19838 7-356): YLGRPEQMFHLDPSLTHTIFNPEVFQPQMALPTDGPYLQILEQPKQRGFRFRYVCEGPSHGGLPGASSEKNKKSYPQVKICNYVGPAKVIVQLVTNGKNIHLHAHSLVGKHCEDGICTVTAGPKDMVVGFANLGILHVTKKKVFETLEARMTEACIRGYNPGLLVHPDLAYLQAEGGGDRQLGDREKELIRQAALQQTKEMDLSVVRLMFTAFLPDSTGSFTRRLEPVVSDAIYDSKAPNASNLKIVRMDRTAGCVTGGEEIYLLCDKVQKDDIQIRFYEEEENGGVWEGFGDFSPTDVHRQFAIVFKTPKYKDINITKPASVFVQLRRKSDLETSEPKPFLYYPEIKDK
Sequence,binding signal [1] [z-score],binding signal [2] [z-score],binding signal [3] [z-score],binding signal [4] [z-score],binding signal [5] [z-score],binding signal [6] [z-score],binding signal [7] [z-score]
CCGATTAACATCAAGAAATTCCCTGATGTTAATCGGGTCTTGATTCGCTTGACGCTGCTG,5.84,8.19,8.01,4.57,5.32,6.81,5.84
CCGATTAACATCAGATCTCCCCCTGATGTTAATCGGGTCTTGATTCGCTTGACGCTGCTG,6.98,5.31,6.01,8.07,2.64,4.88,5.76
CCGATTAACATCAAGGGGGGTAATGATGTTAATCGGGTCTTGATTCGCTTGACGCTGCTG,4.04,4.87,4.3,5.42,3.36,4.75,3.62
CCGATTAACATCAGGGGGGACCCTGATGTTAATCGGGTCTTGATTCGCTTGACGCTGCTG,6.34,4.19,3.73,4.11,6.14,5.92,4.27
CCGATTAACATCACGGGAATTCCTGATGTTAATCGGGTCTTGATTCGCTTGACGCTGCTG,7.73,7.86,5.2,5.35,8.07,8.38,4.61
CCGATTAACATCAGGACATTCCCTGATGTTAATCGGGTCTTGATTCGCTTGACGCTGCTG,2.97,4.82,2.96,1.36,3.89,6.9,3.21
CCGATTAACATCAGGGGGGTAGATGATGTTAATCGGGTCTTGATTCGCTTGACGCTGCTG,4.07,3.34,3.24,5.47,3.11,3.59,3.2
CCGATTAACATCAGGACTCCCCATGATGTTAATCGGGTCTTGATTCGCTTGACGCTGCTG,5.91,3.31,3.6,3.44,6.5,4.12,2.97
CCGATTAACATCAGGGAAATCACTGATGTTAATCGGGTCTTGATTCGCTTGACGCTGCTG,3.41,4.78,4.63,2.62,8.27,5.99,4.18
CCGATTAACATCACAAATTACCCTGATGTTAATCGGGTCTTGATTCGCTTGACGCTGCTG,3.66,5.32,5.44,3.35,3.01,4.95,4.07
CCGATTAACATCAACAAAATCCCTGATGTTAATCGGGTCTTGATTCGCTTGACGCTGCTG,3.4,3.64,3.66,1.89,6.66,3.47,2.65
CCGATTAACATCAAAATTCCCCGTGATGTTAATCGGGTCTTGATTCGCTTGACGCTGCTG,9.41,11.3,11.6,10.6,8.96,8.42,7.28
